{"source": "ChEMBL document CHEMBL2218924", "about": "“A broad activity screen in support of a chemogenomic map for kinase signalling research and drug discovery” (Biochem J, 2013)", "key": {"[1]": {"biological_target": "T1, Serine/threonine-protein kinase TBK1 (Homo sapiens) (UniProt Q9UHD2)", "T1 sequence (whole entry)": "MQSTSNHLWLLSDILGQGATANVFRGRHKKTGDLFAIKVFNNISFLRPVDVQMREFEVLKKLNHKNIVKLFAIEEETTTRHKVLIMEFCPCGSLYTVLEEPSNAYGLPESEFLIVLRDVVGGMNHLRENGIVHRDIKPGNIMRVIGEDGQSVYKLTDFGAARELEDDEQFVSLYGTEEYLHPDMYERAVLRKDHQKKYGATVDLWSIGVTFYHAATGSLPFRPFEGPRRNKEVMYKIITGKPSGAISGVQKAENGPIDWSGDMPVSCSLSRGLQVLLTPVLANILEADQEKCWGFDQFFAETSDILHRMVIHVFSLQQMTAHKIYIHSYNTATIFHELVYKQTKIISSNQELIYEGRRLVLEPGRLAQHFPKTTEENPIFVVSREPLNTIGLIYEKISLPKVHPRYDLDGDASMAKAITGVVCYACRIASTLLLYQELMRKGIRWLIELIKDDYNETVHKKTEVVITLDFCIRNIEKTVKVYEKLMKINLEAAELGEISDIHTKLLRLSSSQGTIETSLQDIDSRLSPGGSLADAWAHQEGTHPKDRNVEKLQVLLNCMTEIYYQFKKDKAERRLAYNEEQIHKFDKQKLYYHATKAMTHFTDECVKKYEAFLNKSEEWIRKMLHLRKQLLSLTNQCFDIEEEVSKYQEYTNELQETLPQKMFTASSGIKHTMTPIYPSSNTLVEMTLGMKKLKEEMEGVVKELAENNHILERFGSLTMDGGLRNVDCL", "details": "at 1 µM"}, "[2]": {"biological_target": "T1, Serine/threonine-protein kinase TBK1 (Homo sapiens)", "details": "at 10 µM"}, "[3]": {"biological_target": "T2, TGF-beta receptor type-1 (Homo sapiens) (UniProt P36897)", "T2 sequence (whole entry)": "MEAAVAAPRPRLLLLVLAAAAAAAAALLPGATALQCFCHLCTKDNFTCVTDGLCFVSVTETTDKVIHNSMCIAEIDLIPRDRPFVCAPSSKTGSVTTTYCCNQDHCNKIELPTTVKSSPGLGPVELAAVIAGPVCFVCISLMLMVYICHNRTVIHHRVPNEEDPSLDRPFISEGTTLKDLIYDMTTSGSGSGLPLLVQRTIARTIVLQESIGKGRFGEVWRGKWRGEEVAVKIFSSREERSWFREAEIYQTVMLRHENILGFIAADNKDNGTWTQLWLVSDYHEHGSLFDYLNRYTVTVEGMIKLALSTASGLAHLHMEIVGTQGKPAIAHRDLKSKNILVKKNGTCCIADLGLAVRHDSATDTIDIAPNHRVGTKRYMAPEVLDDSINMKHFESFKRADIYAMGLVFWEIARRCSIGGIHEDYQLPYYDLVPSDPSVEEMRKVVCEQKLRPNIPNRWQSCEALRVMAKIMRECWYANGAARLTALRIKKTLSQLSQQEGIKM", "details": "at 1 µM"}, "[4]": {"biological_target": "T2, TGF-beta receptor type-1 (Homo sapiens)", "details": "at 10 µM"}, "[5]": {"biological_target": "T3, Inhibitor of nuclear factor kappa-B kinase subunit alpha (Homo sapiens) (UniProt O15111)", "T3 sequence (whole entry)": "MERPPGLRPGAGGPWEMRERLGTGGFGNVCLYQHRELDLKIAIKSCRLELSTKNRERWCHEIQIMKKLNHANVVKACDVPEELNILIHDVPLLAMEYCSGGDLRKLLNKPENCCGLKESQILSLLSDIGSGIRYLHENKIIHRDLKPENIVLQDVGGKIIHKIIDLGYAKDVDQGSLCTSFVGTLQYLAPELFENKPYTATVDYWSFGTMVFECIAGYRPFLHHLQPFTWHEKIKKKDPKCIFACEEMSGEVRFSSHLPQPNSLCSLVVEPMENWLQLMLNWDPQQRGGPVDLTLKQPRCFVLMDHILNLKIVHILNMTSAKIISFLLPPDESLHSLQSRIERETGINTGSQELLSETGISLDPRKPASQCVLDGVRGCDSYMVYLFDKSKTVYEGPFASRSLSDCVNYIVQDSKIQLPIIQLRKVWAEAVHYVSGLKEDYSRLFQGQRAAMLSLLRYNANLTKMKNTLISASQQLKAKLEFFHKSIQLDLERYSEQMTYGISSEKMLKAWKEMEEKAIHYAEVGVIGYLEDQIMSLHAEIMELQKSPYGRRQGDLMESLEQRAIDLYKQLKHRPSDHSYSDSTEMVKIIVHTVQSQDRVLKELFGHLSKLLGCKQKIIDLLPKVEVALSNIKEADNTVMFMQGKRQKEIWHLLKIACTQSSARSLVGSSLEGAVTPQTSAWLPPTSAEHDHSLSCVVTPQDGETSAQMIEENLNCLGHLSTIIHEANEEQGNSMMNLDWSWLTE", "details": "at 1 µM"}, "[6]": {"biological_target": "T3, Inhibitor of nuclear factor kappa-B kinase subunit alpha (Homo sapiens)", "details": "at 10 µM"}, "[7]": {"biological_target": "T4, Inhibitor of nuclear factor kappa-B kinase subunit beta (Homo sapiens) (UniProt O14920)", "T4 sequence (whole entry)": "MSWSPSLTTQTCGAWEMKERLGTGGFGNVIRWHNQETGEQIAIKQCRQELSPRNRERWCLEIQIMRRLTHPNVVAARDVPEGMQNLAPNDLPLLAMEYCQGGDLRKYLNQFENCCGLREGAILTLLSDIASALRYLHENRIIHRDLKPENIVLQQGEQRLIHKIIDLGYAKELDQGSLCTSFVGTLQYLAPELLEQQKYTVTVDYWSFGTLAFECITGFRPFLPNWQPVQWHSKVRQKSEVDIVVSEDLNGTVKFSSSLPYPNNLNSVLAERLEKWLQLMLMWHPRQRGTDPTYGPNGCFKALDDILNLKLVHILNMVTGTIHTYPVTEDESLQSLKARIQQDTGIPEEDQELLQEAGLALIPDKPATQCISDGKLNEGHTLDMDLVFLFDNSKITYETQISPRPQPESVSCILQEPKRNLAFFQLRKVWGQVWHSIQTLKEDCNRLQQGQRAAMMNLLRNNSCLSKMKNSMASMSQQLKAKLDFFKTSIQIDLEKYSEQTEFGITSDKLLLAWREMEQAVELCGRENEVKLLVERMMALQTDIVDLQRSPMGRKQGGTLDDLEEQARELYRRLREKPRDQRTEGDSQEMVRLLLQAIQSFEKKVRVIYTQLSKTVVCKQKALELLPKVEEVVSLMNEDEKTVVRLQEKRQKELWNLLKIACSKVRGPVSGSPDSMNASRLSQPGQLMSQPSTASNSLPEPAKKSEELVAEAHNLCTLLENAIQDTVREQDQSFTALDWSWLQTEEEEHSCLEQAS", "details": "at 1 µM"}, "[8]": {"biological_target": "T4, Inhibitor of nuclear factor kappa-B kinase subunit beta (Homo sapiens)", "details": "at 10 µM"}, "[9]": {"biological_target": "Insulin receptor (Homo sapiens) (UniProt P06213)", "sequence (P06213 28-758 limits assumed)": "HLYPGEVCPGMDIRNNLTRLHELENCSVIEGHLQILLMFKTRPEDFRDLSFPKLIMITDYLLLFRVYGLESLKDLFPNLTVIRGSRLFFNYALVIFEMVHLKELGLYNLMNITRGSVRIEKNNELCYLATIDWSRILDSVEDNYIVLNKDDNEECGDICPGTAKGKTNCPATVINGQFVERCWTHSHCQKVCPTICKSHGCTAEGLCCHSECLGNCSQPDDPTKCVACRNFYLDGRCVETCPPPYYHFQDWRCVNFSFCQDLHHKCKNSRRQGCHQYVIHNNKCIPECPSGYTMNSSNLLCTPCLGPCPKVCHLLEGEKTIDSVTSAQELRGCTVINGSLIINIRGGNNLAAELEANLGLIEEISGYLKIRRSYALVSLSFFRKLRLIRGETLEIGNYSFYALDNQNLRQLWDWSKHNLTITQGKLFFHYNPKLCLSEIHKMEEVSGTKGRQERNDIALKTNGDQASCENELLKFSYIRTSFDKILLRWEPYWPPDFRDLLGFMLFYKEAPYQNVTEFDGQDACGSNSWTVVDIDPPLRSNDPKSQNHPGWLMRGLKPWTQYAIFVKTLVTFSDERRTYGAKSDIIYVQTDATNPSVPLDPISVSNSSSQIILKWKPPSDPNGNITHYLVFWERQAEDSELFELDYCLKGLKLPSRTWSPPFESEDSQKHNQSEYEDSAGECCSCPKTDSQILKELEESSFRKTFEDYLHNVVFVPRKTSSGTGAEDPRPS", "sequence (P06213 763-1382 limits assumed)": "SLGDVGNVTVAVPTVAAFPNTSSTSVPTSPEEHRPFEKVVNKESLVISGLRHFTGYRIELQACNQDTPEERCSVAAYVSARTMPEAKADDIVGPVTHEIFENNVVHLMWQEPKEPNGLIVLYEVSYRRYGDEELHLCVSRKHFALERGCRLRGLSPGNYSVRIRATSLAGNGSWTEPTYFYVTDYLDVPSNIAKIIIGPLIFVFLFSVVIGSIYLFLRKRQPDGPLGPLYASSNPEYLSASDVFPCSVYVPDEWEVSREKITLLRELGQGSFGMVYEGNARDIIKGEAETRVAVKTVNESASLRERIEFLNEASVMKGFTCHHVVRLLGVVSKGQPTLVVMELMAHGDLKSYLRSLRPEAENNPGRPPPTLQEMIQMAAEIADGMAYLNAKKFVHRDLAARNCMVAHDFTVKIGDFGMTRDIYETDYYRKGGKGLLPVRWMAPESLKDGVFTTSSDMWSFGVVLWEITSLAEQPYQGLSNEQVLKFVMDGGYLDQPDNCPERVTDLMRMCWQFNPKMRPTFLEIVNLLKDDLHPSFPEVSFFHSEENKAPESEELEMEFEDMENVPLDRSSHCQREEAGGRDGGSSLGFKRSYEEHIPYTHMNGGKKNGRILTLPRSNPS", "details": "at 1 µM"}}, "data": [{"smiles": "O=C(O)/C=C/c1cc(Br)c(Br)c(Br)c1Br", "values": [{"measurement": "residual activity", "setting": "[1]", "value": 69, "unit": "%"}, {"measurement": "residual activity", "setting": "[2]", "value": 58, "unit": "%"}, {"measurement": "residual activity", "setting": "[3]", "value": 101, "unit": "%"}, {"measurement": "residual activity", "setting": "[4]", "value": 97, "unit": "%"}, {"measurement": "residual activity", "setting": "[5]", "value": 98, "unit": "%"}, {"measurement": "residual activity", "setting": "[6]", "value": 35, "unit": "%"}, {"measurement": "residual activity", "setting": "[7]", "value": 105, "unit": "%"}, {"measurement": "residual activity", "setting": "[8]", "value": 65, "unit": "%"}, {"measurement": "residual activity", "setting": "[9]", "value": 144, "unit": "%"}]}]}
